Experimental data as given in PubChem BioAssay AID1347141 (National Center for Advancing Translational Sciences (NCATS), 2019).
This is one part of the list. Records with an inconclusive call do not appear. Activity calls are given as the source filed them. Calls follow the shape of the dose curve; as a rule, active = well fitted inhibition curve with a large enough effect; inconclusive = small, poorly fitted or top-dose-only effect; inactive = flat fitted curve, though single readings scatter.

assay: qHTS of pediatric cancer cell lines to identify multiple opportunities for drug repurposing: Orthogonal 3D viability screen for RD cells; settings: RD rhabdomyosarcoma 3D spheroid viability, PI/Hoechst imaging, 72 h; series mostly up to 30.7 µM
Excerpt: Drug repurposing or repositioning has been offered as a strategy for drug development in oncology programs. This approach has special potential for childhood cancers and other rare or orphan diseases, where the expected return on new drug development has been a disincentive to pharmaceuticals. […] In this project we exploit the poly-pharmacology of drugs to discover new indications via phenotypic screening of a panel of 19 well-characterized cell lines derived from solid tumors seen in children and adolescents. The goal is to identify approved drugs with previously unrecognized anticancer properties that has the potential to reveal new mechanisms and biological processes involved in carcinogenesis or drug resistance. We employed a titration-based paradigm (quantitative high-throughput screening or qHTS), where all compounds were tested at multiple concentrations for their effect on cell viability. Concentration-response curves (CRCs) were derived directly from the primary screen, and both potency and efficacy values were used to identify compounds with robust bioactivity profiles. […] These two assays will be used to validate active compounds and assess the correlation of compound's potency in 2D vs 3D cultures on selected cell lines. Assay Submitter: Nathalia J. Martinez, National Center for Advancing Translational Sciences, National Institutes of Health, Rockville, MD, USA; email: natalia.martinez@nih.gov Shen, M et al. Quantitative high-throughput phenotypic screening of pediatric cancer cell lines identifies multiple opportunities for drug repurposing. Oncotarget 2017 Dec 19;9(4):4758-4772. PMID 29435139.
The cells were obtained from University of North Carolina (UNC), Pediatric Preclinical Testing Program (PPT), and Coriell Institute (CI). qHTS viability in 3D culture: Cells were assayed in phenol red-free growth media at a density of 1,000 cells/well, with the exception of Daoy, and SH-N-SH which were assayed at 1,500 cells/ well. Thirty muL of cells were dispensed into 384-well, ULA, round bottom plates (Corning) using a Multidrop dispenser. Plates were spun down at 1,000 rpm for 1 min and incubated at 37 degrees C, 5% CO2, under a humidified atmosphere for either 24 (Daoy) or 48 hours (all other cell lines) to allow spheroid formation. Ninety-two nanoliter of compounds and controls (neutral control DMSO or positive control bortezomib at final concentrations of 0.5 µM) were subsequently transferred via GNF Pintool. Plates were sealed using a breathable seal (Diversified Biotech, Dedham, MA) and incubated for 72 hours at 37 degrees C. Spheroid viability was first determined by high-content imaging using Hoechst 33342 and Propidium Iodide (PI, ThermoFisher Scientific), followed by addition of CellTiter-Glo 3D (Promega). Specifically, 3 µL/well of PBS containing a 1:500 dilution of both dyes was dispensed using Multidrop. Dyes were incubated for 1 hour before imaging using the Celigo Image Cytometer. Then, 20 µl of CellTiter-Glo 3D were added per well. Plates were incubated for 30 min at RT on a VWR microplate shaker (300 rpm) and analyzed for luminescence intensity using a ViewLux High-throughput CCD imager equipped with clear filters. Image analysis was done using the Celigo Tumorsphere 1+2+3 application software as previously described. […] The data were exported to Excel, and the average fluorescent intensities were used to calculate the ratio of PI over Hoechst, which was used to quantify viability. […]

SMILES	Potency
CC[C@H]1CN2CCc3cc(OC)c(OC)cc3[C@@H]2C[C@@H]1C[C@H]1NCCc2cc(OC)c(OC)cc21	2.04 µM (active)
CC[C@]1(O)C[C@@H]2CN(CCc3c([nH]c4ccccc34)[C@@](C(=O)OC)(c3cc4c(cc3OC)N(C)[C@H]3[C@@](O)(C(=O)OC)[C@H](OC(C)=O)[C@]5(CC)C=CCN6CC[C@]43[C@@H]65)C2)C1	0.0456 µM (active)
CC1(C)O[C@@H]2C[C@@H]3[C@H]4C[C@@H](F)C5=CC(=O)C=C[C@]5(C)[C@@]4(F)[C@@H](O)C[C@]3(C)[C@]2(C(=O)CO)O1	10.2 µM (active)
CC(NCc1ccc2c(c1)nc(NC(=O)c1ccc(-c3cn[nH]c3)s1)n2CC(C)(C)O)C(C)(C)C (stereo not given)	0.81 µM (active)
C=C1C(=CC=C2CCC[C@]3(C)[C@@H]([C@H](C)C=C[C@H](C)C(C)C)CC[C@@H]23)C[C@@H](O)C[C@@H]1O	inactive
